Measurements as given in ChEMBL document CHEMBL2218924, “A broad activity screen in support of a chemogenomic map for kinase signalling research and drug discovery” (Biochem J, 2013).

How the values were obtained:
[1] = biological target: Tyrosine-protein kinase SYK (Homo sapiens) (UniProt P43405); details: at 10 µM
[2] = biological target: T1, Mitogen-activated protein kinase kinase kinase 7 (Homo sapiens) (UniProt O43318); details: at 1 µM
T1 sequence (whole entry): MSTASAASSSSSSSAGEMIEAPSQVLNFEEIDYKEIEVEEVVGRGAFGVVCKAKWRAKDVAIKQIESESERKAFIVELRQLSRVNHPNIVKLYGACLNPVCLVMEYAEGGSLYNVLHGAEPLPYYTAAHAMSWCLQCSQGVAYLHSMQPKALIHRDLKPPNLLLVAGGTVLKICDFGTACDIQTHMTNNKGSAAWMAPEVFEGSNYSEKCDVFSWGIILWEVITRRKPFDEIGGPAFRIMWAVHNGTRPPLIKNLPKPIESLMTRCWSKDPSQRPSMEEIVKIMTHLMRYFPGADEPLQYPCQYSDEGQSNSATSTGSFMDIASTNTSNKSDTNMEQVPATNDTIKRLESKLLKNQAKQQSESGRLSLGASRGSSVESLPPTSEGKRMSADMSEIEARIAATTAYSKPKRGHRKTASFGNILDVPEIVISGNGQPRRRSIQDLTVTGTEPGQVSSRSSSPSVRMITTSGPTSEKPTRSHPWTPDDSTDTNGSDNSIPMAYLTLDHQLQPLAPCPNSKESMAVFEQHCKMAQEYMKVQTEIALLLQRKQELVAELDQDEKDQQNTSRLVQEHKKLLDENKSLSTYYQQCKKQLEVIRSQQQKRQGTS

[3] = biological target: T1, Mitogen-activated protein kinase kinase kinase 7 (Homo sapiens); details: at 10 µM
[4] = biological target: T2, Serine/threonine-protein kinase TAO1 (Homo sapiens) (UniProt Q7L7X3); details: at 1 µM
T2 sequence (whole entry): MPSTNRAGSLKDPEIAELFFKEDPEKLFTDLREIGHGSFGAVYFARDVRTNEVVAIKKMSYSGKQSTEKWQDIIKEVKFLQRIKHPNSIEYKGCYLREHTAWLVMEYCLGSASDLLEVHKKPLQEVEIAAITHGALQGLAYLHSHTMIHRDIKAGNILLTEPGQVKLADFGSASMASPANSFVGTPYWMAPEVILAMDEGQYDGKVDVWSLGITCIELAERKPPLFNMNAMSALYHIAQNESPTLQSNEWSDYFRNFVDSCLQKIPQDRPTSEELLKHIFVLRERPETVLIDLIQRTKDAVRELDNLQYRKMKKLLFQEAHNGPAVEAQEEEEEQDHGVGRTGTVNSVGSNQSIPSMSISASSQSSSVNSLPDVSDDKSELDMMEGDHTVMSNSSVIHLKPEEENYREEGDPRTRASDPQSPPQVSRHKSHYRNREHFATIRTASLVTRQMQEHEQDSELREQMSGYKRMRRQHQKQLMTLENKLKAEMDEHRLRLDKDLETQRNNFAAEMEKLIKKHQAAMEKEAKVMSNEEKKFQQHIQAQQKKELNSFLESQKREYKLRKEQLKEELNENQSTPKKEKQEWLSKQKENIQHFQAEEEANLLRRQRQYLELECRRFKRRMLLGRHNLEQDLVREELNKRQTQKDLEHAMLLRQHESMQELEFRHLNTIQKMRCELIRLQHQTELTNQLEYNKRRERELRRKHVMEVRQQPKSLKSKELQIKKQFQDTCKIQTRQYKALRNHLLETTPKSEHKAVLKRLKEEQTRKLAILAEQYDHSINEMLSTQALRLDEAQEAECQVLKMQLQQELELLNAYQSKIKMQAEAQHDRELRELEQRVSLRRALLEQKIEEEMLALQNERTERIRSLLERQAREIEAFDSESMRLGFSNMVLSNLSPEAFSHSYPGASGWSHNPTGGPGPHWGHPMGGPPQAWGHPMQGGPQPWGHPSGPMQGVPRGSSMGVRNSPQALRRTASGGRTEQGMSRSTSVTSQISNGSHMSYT

[5] = biological target: T2, Serine/threonine-protein kinase TAO1 (Homo sapiens); details: at 10 µM
[6] = biological target: T3, Serine/threonine-protein kinase TAO2 (Homo sapiens) (UniProt Q9UL54); details: at 1 µM
T3 sequence (whole entry): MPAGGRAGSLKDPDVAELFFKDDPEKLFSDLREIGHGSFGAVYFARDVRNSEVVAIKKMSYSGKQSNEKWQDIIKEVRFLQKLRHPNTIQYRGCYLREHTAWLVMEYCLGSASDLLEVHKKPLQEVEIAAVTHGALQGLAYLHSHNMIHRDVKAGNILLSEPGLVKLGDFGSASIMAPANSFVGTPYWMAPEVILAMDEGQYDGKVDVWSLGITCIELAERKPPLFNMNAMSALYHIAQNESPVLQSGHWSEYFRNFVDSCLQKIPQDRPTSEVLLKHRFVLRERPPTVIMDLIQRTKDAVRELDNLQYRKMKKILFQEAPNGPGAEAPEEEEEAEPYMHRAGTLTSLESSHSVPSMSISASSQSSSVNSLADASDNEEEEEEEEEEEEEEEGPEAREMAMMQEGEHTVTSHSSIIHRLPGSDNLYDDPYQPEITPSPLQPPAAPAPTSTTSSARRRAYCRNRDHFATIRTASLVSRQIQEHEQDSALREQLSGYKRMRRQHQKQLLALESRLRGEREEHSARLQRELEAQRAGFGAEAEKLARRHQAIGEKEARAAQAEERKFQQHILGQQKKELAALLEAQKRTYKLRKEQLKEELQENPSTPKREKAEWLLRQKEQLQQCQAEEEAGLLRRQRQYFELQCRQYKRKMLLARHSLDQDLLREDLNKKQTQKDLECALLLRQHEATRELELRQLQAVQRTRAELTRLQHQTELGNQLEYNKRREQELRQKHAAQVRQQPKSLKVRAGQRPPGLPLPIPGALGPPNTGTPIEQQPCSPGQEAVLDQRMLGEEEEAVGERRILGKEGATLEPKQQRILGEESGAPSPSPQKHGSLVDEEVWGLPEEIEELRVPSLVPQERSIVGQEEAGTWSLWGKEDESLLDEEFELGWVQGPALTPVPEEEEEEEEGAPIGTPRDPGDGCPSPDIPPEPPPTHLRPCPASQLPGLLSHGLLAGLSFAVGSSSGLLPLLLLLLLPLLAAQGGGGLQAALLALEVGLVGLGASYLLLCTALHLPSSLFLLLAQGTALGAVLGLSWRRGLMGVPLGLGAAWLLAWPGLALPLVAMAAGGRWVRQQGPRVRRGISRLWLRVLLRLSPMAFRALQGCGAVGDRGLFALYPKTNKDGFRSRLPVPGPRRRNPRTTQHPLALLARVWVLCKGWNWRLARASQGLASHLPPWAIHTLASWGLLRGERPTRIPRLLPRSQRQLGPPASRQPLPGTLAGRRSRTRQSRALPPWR

[7] = biological target: T3, Serine/threonine-protein kinase TAO2 (Homo sapiens); details: at 10 µM
[8] = biological target: T4, Serine/threonine-protein kinase TAO3 (Homo sapiens) (UniProt Q9H2K8); details: at 1 µM
T4 sequence (whole entry): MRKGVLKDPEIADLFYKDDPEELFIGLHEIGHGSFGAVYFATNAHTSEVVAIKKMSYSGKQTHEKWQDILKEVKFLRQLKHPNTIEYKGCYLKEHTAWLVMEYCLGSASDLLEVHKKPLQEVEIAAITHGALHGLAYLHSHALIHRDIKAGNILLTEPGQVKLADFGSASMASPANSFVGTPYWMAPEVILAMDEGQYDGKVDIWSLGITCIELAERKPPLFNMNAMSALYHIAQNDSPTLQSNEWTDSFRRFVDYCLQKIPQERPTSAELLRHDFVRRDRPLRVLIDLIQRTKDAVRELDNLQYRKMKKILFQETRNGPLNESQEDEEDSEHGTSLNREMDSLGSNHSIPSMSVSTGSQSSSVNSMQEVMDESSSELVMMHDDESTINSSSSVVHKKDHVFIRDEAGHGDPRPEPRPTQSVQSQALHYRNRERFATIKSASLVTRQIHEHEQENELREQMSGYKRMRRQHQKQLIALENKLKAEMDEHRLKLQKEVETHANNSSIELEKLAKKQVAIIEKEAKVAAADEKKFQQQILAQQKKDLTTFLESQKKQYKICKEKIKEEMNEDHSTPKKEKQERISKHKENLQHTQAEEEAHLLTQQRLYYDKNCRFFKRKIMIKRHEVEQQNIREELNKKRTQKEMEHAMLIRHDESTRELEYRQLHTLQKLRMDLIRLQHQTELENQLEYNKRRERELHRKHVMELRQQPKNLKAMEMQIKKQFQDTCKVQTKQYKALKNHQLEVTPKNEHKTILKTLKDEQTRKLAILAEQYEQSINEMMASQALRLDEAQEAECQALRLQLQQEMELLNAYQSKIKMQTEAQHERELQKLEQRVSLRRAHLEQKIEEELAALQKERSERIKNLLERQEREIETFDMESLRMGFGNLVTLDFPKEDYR

[9] = biological target: T4, Serine/threonine-protein kinase TAO3 (Homo sapiens); details: at 10 µM
[10] = biological target: T5, Serine/threonine-protein kinase TBK1 (Homo sapiens) (UniProt Q9UHD2); details: at 1 µM
T5 sequence (whole entry): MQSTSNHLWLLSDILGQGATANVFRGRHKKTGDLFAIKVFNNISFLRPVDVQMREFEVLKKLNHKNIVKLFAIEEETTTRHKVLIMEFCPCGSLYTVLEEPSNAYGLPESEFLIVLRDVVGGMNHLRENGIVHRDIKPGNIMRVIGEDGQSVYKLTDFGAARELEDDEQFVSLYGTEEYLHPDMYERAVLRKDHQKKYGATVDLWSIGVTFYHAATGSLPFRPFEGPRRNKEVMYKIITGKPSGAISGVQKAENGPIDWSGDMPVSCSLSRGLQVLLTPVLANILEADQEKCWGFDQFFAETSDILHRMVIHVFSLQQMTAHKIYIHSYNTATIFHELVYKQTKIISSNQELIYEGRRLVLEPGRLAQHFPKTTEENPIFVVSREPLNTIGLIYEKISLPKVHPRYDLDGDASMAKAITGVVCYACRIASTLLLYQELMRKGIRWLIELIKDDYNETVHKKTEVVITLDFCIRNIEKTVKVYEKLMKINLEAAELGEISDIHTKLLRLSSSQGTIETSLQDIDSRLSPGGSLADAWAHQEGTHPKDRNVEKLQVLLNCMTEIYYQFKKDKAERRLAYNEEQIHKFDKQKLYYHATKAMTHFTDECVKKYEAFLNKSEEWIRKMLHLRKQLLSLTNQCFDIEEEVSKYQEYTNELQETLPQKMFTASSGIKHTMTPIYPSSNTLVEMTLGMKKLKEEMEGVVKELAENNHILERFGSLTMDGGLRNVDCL

[11] = biological target: T5, Serine/threonine-protein kinase TBK1 (Homo sapiens); details: at 10 µM
[12] = biological target: T6, TGF-beta receptor type-1 (Homo sapiens) (UniProt P36897); details: at 1 µM
T6 sequence (whole entry): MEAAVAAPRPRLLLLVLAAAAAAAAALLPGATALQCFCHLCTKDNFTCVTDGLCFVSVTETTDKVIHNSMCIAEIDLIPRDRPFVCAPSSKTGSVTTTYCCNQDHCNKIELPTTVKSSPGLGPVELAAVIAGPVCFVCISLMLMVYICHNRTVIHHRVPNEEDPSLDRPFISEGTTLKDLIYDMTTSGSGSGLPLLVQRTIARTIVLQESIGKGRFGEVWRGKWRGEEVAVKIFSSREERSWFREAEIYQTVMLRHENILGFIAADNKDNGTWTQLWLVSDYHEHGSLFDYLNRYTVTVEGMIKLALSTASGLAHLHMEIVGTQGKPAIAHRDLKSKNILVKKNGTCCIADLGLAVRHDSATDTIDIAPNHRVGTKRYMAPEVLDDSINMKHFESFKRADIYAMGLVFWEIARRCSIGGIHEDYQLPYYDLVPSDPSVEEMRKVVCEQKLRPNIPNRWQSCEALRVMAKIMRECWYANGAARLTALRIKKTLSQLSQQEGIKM

[13] = biological target: T6, TGF-beta receptor type-1 (Homo sapiens); details: at 10 µM
[14] = biological target: T7, Inhibitor of nuclear factor kappa-B kinase subunit beta (Homo sapiens) (UniProt O14920); details: at 1 µM
T7 sequence (whole entry): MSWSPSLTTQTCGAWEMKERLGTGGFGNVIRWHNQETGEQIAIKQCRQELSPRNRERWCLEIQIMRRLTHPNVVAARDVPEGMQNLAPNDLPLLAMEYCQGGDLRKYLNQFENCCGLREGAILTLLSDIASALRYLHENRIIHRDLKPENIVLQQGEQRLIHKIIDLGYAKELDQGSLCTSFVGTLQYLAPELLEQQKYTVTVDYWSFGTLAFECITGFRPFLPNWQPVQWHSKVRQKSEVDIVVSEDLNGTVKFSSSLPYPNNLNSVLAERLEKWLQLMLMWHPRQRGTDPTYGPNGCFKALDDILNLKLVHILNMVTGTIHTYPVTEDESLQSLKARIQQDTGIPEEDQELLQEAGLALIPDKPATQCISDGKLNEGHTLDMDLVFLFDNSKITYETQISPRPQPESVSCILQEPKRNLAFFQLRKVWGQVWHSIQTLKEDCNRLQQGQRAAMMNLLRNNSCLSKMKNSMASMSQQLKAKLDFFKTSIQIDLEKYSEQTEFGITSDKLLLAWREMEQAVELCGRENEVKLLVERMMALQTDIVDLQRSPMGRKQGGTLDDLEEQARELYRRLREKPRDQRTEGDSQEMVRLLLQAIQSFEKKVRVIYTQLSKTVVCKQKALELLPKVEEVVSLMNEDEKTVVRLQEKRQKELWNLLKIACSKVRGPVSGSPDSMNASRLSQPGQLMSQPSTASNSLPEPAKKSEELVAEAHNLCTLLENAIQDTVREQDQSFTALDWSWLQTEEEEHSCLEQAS

[15] = biological target: T7, Inhibitor of nuclear factor kappa-B kinase subunit beta (Homo sapiens); details: at 10 µM
[16] = biological target: Insulin receptor (Homo sapiens) (UniProt P06213); details: at 1 µM
Insulin receptor (Homo sapiens), sequence (P06213 28-758 limits assumed): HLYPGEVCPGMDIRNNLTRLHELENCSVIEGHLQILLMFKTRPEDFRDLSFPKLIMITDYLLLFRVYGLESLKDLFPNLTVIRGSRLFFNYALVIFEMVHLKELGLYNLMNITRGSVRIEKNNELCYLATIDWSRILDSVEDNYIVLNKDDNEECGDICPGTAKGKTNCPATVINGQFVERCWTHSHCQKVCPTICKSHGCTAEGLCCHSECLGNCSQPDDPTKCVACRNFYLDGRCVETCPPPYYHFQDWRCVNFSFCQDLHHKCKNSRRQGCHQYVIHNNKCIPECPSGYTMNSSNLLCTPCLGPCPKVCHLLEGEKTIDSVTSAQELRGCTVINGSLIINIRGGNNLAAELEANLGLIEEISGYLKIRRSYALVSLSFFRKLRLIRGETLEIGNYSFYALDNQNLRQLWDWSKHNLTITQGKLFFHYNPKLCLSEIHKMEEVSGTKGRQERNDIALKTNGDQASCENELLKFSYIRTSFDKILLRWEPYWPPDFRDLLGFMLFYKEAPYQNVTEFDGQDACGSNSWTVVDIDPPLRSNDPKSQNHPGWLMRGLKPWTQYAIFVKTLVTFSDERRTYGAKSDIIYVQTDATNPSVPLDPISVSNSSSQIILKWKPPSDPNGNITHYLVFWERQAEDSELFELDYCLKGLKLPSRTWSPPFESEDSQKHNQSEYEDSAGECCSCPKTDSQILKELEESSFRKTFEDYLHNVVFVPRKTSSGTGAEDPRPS
Insulin receptor (Homo sapiens), sequence (P06213 763-1382 limits assumed): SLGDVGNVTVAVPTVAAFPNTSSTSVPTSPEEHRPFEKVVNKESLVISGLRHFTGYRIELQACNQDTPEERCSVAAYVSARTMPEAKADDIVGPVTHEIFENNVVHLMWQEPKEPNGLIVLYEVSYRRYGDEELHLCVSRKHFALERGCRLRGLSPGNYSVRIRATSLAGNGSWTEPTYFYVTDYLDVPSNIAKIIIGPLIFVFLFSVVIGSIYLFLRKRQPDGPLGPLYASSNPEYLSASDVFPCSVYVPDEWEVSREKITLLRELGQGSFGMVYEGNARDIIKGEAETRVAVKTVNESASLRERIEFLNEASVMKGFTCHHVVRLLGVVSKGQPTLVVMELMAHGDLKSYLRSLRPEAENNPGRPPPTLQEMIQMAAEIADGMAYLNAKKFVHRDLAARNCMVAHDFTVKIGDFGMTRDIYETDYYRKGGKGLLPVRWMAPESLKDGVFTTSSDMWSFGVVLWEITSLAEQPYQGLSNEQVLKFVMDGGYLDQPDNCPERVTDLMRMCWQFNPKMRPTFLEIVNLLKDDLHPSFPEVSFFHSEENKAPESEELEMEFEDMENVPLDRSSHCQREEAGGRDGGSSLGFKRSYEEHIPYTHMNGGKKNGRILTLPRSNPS

Compound | residual activity [1] | residual activity [2] | residual activity [3] | residual activity [4] | residual activity [5] | residual activity [6] | residual activity [7] | residual activity [8] | residual activity [9] | residual activity [10] | residual activity [11] | residual activity [12] | residual activity [13] | residual activity [14] | residual activity [15] | residual activity [16]
O=c1cc(N2CCOCC2)oc2c1ccc1ccccc12 | 94% | 93% | 90% | 102% | 87% | 98% | 96% | 98% | 95% | 77% | 71% | 89% | 88% | 96% | 94% | 108%
O=C(Nc1nc2ccccc2n1CCN1CCOCC1)c1cccc([N+](=O)[O-])c1 | 84% | 78% | 74% |  |  |  |  |  |  | 73% | 60% | 76% |  |  |  | 
